# NPSR antagonist: neuropeptide S receptor (human) antagonism, cAMP; Q6W5P4; Potency, µM (doses to about 38.3 µM), without a hit: at the highest dose activity change, negative = inhibition, usual class: inhibitors; CHO-NPSR cells, cAMP TR-FRET, antagonist mode; 220,000 tested, 1% active; note: nearly all actives have a fitted effect of over 50% in size
# Gal4-VP16 FLuc: counter-screen for ROR gamma inhibitors: Gal4-VP16 reporter; Drosophila S2 Gal4-VP16 UAS-luciferase, luminescence, 20 h; Potency, µM (doses to about 53.6 µM), for the others: at the highest dose activity, negative = inhibition, hits mostly inhibitors; 310,000 tested, 3.5% active;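 note: Gal4-VP16 expression switched on by copper sulfate through the metallothionein promoter; nearly all actives have a fitted effect of over 50% in size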
# B2AR arrestin: beta2AR (human) beta-arrestin recruitment activity. P07550. beta-arrestin recruitment to beta2AR, cell-based reporter. Potency, µM (series often up to 46.1 µM), for the others: at the top dose activation, usual class: activators. 330,000 tested, 0.02% active;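 note: 0% = DMSO controls and full agonism = EC100 isoproterenol or metaproterenol; nearly all actives have a fitted effect of over 65% in size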
# RORgamma inh: blocks mouse ROR gamma transcriptional activity. P51450. Drosophila S2 Gal4-RORgamma UAS-luciferase reporter, 20 h. Potency, µM (doses to about 53.6 µM), inactives show at the highest dose activity change, negative = inhibition, actives largely listed as inhibitors. 310,000 tested, 5.4% active. AID 2551; note: nearly all actives have a fitted effect of over 60% in size
# Target sequence (P51450 whole entry, looked up, the tested form may be a part): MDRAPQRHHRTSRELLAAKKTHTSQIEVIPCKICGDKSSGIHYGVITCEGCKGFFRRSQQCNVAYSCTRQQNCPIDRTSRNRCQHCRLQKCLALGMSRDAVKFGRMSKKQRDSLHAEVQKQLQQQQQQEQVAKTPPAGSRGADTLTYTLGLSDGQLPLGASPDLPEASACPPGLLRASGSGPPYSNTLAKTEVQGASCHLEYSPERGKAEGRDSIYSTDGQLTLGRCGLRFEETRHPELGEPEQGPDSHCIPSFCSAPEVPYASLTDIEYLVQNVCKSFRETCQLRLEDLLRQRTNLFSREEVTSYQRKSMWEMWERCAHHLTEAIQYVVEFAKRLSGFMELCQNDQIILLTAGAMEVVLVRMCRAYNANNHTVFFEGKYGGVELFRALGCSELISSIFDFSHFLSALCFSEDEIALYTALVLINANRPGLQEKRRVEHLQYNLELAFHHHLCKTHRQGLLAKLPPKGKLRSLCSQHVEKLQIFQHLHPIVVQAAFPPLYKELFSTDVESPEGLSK
#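 Stable Schneider cell line, Gal4 DNA-binding domain fused to ROR gamma, UAS-luciferase. Cmpd 1 hr RT → CuSO4 700 uM final → 20 hr RT → luciferase reagent 10 min → luminescence.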
# * hit, by the source's call; u = inconclusive; x = not tested or not shown; [ ] = remark or other dose. Rows were chosen to be rich in hits. Some 5.7% of all compounds tested hit in one or more screens of this group. Calls come from the whole dose curve; as a rule, active = well fitted curve in the direction sought with a large enough effect; inconclusive = small, poorly fitted or top-dose-only effect, or another doubt; inactive = no such curve, though single readings can be large; an effect the other way counts as inactive or inconclusive. Unless noted, % is set by controls: 0 for no effect and ±100 for the full control effect; potency is the fitted concentration of half-maximal effect.
SMILES,NPSR antagonist,Gal4-VP16 FLuc,B2AR arrestin,RORgamma inh
O=c1c2c(nc3nc(NCc4cccc5ccccc45)[nH]n13)CCC2,5%,-3%,0%,0%
CC1=CSC2=NC(=O)/C(=C\c3cccn3-c3ccccc3)C(=N)N12,-4%,7%,2%,-4%
CS(=O)(=O)c1ccc(Cl)c(NC(=O)CCl)c1,19%,-66%,0%,14µM*
CC(=O)c1ccc(NC(=S)N(CCCN(C)C)Cc2ccccc2)cc1,4%[7.67 µM],-11%,-1%,18%
COCCn1c(-c2ccc(OC)cc2)cnc1SCC(=O)Nc1cccc2ccccc12,-14%[46.1 µM],21%,0%,5µM*
COc1ccc(N2CCN(C(=S)Nc3ccccc3)CC2)cc1,x,u,0%,13µM*
Cn1cccc1-c1cc(C(=O)N/N=C/c2ccc(Cl)cc2)[nH]n1,x,-1%,-1%,-8%
C/C(Cl)=C\Cn1c(O)c(N=NC(N)=S)c2cc(Br)ccc21,u,3.2µM*,11%,3.2µM*
O=C(Cc1ccccc1)NCC1CCCO1 (stereo not given),4%[46.1 µM],-7%,-1%,-34%
O=C(N/N=C/c1ccccc1F)c1cc2c(ccc3ccccc32)o1,x,u,0%,u
Cn1c(=O)[nH]c(=O)c2c1nc(N1CCCCC1)n2C/C=N/NC(=O)c1cc(Br)ccc1O,9%,u,0%,13µM*
O=C(C1CCN(S(=O)(=O)c2ccccc2F)CC1)N1CCc2ccccc2C1,-18%,-19%,0%,12%
CC1CCCN(S(=O)(=O)c2ccc(C(=O)Nc3nnc(C4=COCCO4)o3)cc2)C1 (stereo not given),x,1.1µM*,0%,0.79µM*
O=C1CS/C(=N/N=C/c2c[nH]c3ccccc23)N1,8%,-8%,0%,-28%
O=C(Cn1nnc2ccccc21)NNC(=S)NC1CCCCC1,-6%,-23%,-1%,-42%
CC1CCCC(NC(=O)CCS(=O)(=O)c2cc3c(cc2Cl)NC(=O)CO3)C1C (stereo not given),x,-7%,0%,-6%
Cc1c(Cl)cccc1NC(=S)NCc1ccco1,-7%,u,0%,5µM*
COCc1ccc(C(=O)NC2CCCc3c2cnn3-c2ccc(C)c(C)c2)o1 (stereo not given),x,11µM*,-1%,u
Cc1ccc(C(=O)N/N=C2\SCC(=O)N2c2cc(C)ccc2C)cc1,-21%[46.1 µM],13µM*,0%,u
O=C(Nc1ncc(Cc2ccccc2)s1)C1CCCO1 (stereo not given),3%,u,0%,u
CCOC(=O)c1cnc(-n2nc(C)cc2C)nc1NCCc1ccccc1,13µM*,1.8µM*,-1%,0.89µM*
O=C1CN(/N=C\c2ccc([N+](=O)[O-])o2)C(=O)N1,x,2%[17 µM],x,-22%[16.9 µM]
CCCCCCCCCCn1ccc(=N)cc1,7.9µM*,u,0%,7.9µM*
S=C(Nc1ccc(Cl)cc1Cl)Nc1ccccc1Oc1ccccc1,u,u,0%,10µM*
CCCn1c(=O)c(C(=O)Nc2cccc(C)c2)c(O)c2ccccc21,x,13µM*,1%,u
SMILES,NPSR antagonist,Gal4-VP16 FLuc,B2AR arrestin,RORgamma inh
Cc1cc(C)nc(-n2nc(C)cc2NC(=O)CN2CCCC2)n1,-10%,-13%,u,11µM*
CCCCn1c(NCc2ccncc2)nc2ccccc21,-3%,-4%,0%,7%
COc1ccc(CCNc2nc(=S)[nH]c3cc(OC)c(OC)cc23)cc1OC,-31%,u,0%,10µM*
CCOc1ccc2c(c1)nc(SCC(=O)c1ccc(Br)s1)n2C,-16%[46.1 µM],u,0%,14µM*
O=[N+]([O-])c1ccc(Sc2ncccn2)c([N+](=O)[O-])c1,u,u,0%,7.9µM*
C=CC[C@](C)(Nc1ccc(OC)cc1)C(=O)OCC,x,-7%,x,u
COC(=O)c1ccc(C[n+]2ccccc2)cc1,x,12%,1%,0.1µM*
CCCOc1cccc(-c2cc(-c3n[nH]c(=S)n3CC)c3ccccc3n2)c1,u,-20%,0%,1.3µM*
C/C=C/C(=O)[C@@H](C)[C@@H](/C=C/C[Si](C)(C)C)C(C)C,x,-2%,x,1%
C#C[C@]1(O)CC[C@H]2[C@@H]3CCC4=CCCC[C@@H]4[C@H]3C(=C)C[C@@]21CC,x,-17%,x,-19%
O=C(Nc1ccc(N2CCCC2)c(Cl)c1)c1ccc([N+](=O)[O-])o1,7.9µM*,-9%[10 µM],0%,u
Cc1ccccc1-c1cc(C(=O)Nc2nc3c(s2)CCCC3)c2ccccc2n1,-10%[46.1 µM],-18%,0%,10µM*
O=C(c1cnccn1)N1CCC2(CCN(Cc3nccs3)CC2)CC1,x,-13%,x,-12%
Cn1nc(-c2ccc(N3CCN(CCO)CC3)c([N+](=O)[O-])c2)c2ccccc2c1=O,-10%,-1%,-1%,u
Cc1ccc(C(=O)O/N=C(\N)c2ccccn2)cc1,x,13µM*,0%,8.9µM*
Clc1ccccc1COc1ccccc1-c1nnco1,32%[46.1 µM],u,0%,11µM*
O=C(O)C1=CC[C@@H](c2ccc(Cl)cc2)N(S(=O)(=O)c2ccc(Cl)cc2)[C@H]1c1ccccc1,x,x,7%,x
CCc1ccc(C2=NN(C(C)=O)C(c3ccco3)C2)cc1 (stereo not given),-10%,-7%,0%,3%
CCn1c(C(=O)O)c(S(=O)(=O)c2ccc(Cl)cc2)c2ccccc21,x,-6%,0%,-5%
COc1ccccc1-c1cnn2c(NC3CCCC3)cc(C)nc12,x,u,0%,10µM*
O=C(c1cccs1)N1CCc2c([nH]c3ccccc23)C1c1ccc(Cl)cc1 (stereo not given),10µM*,6%,-1%,15%
CC(Cc1ccccc1)NC(=O)c1cc([N+](=O)[O-])ccc1Cl (stereo not given),14%[7.67 µM],-10%,-1%,6%
Cn1cc(/C=N/NC(N)=S)c2ccccc21,u,22µM*,7%,u
O=C(Nc1nnc(SCC(=O)N2CCCc3ccccc32)s1)c1ccc2ccccc2c1,-14%[46.1 µM],5.6µM*,-1%,6.3µM*
CC(C)CC(=O)Nc1nnc(SCC(=O)Nc2nccs2)s1,x,-8%,-1%,-21%
SMILES,NPSR antagonist,Gal4-VP16 FLuc,B2AR arrestin,RORgamma inh
COc1ccc(C(=O)O)cc1S(=O)(=O)Nc1ccccc1-c1ccccc1,x,-26%,0%,-3%
OCC1OC(c2ccccc2)C=CC1Oc1cc(Cl)cc(Cl)c1 (stereo not given),x,0%[10 µM],x,13%[10 µM]
Cc1ccc(S(=O)(=O)c2nnn(-c3cccc(F)c3)c2N)cc1,-10%,u,0%,u
Cc1cc(C)c(O)c(NC(=S)NC(=O)Cc2ccccc2)c1,x,5.6µM*,0%,10µM*
COc1ccc(Oc2ncc3nc(-c4ccc(OC)cc4)c(=O)n(CCC#N)c3n2)cc1,x,-11%,x,0%
CCOC(=O)[C@]1(C(NC(=O)OC)c2cccc(F)c2)CCCC1=O (stereo not given in full),x,-7%[10 µM],x,2%[10 µM]
